Experimental data as given in paper PMC4336329 (PLoS ONE, 2015).
About 2,200 (0.71%) of roughly 310,000 compounds showed an effect of 50% or more. The effect is printed as a negative number. Shown is part of a subset that was picked to be rich in strong results.

target: human ether-à-go-go-related gene (hERG) potassium channel (human, UniProt Q12809); test: primary screen, population patch clamp on CHO cells stably expressing hERG; higher = less effect of the substance
Sequence (Q12809 whole entry, looked up): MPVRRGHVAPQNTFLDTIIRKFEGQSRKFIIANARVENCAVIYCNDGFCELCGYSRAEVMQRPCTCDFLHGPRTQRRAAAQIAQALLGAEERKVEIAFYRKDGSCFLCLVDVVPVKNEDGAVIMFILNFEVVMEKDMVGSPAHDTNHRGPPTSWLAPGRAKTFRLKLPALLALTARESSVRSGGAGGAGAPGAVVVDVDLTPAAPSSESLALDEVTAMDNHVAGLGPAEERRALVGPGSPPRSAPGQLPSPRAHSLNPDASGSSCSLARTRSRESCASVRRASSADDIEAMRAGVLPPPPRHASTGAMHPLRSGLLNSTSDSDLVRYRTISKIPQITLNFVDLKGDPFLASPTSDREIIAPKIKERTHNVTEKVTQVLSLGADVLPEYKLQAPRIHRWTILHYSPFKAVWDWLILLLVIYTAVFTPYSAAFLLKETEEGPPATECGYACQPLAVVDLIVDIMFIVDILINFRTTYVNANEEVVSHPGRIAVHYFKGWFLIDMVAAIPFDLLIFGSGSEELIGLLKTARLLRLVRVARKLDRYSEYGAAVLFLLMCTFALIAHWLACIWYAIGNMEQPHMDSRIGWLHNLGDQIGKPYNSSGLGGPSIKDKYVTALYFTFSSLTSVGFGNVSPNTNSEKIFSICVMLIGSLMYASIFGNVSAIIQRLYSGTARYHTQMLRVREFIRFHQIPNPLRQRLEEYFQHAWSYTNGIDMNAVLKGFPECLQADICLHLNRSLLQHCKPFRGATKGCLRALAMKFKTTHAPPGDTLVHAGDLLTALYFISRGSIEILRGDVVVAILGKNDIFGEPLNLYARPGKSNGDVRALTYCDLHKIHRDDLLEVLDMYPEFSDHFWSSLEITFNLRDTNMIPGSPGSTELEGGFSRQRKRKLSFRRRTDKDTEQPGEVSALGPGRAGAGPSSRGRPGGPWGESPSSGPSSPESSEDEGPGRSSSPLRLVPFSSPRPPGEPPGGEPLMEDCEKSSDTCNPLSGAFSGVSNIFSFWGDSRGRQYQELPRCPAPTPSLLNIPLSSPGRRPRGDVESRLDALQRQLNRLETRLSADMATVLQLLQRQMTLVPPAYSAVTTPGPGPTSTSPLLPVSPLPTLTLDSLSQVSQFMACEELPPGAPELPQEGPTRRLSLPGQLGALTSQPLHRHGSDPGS

Row | Compound | hERG current change (%, negative = inhibition) at 1uM [%]
1 | CCC1=Nc2ccccc2NC2=C1C(=O)CCC2.Cl | -18.7
2 | O=C(COC(=O)CCC(=O)c1ccccc1)NCCc1ccccc1 | 4.19
3 | CCn1cc(/C=C/C(=O)Nc2c(C)nn(Cc3ccccc3)c2C)cn1 | 6.45
4 | CCOC(=O)c1cnc2c(OC)cccc2c1Nc1ccc2c(c1)OCCO2 | -3.26
5 | Fc1ccc(OCCOCCN2CCNCC2)cc1.O=C(O)C(=O)O | 10.4
6 | Cc1sc2ncn(CC(=O)NCCCC(=O)N3CCC4(CC3)OCCO4)c(=O)c2c1C | 10.7
7 | COCCn1c(SCC(=O)N(C)C2CCS(=O)(=O)C2)nc2ccccc2c1=O (stereo not drawn) | 4.99
8 | O=C(CN1CCN(C(=O)c2ccco2)CC1)NCc1ccc(Cl)cc1 | -35.1
9 | O=C(CSCc1cccc(CSCC(=O)Nc2ccc3ccccc3c2)n1)Nc1ccc2ccccc2c1 | 8.91
10 | COc1ccc(CCC(C)NCc2cccc(Br)c2)cc1 (stereo not drawn) | -32.1
11 | CC(=O)c1ccc(NC(=O)C(C)N(C)CC(=O)Nc2ccccc2Cl)cc1 (stereo not drawn) | 14.4
12 | COc1cc(NC(=O)CN(C)C2CCCCC2)c(C)cc1[N+](=O)[O-] | 6.09
13 | CCOC(=O)c1ccc(CNCc2ccc(C)cc2)cc1 | -1.83
14 | COc1cc(CN2CCN(c3ccccc3C)CC2)cc([N+](=O)[O-])c1O | 7.17
15 | Cc1ccc(Cn2nnc3c(=O)[nH]c(C4CCCN(C(=O)Nc5ccc(F)cc5F)C4)nc32)cc1 (stereo not drawn) | 13.8
16 | Cl.OC(COc1ccc(Br)cc1)CN1CCC(Cc2ccccc2)CC1 (stereo not drawn) | -83.7
17 | C/C(CC(=O)NCc1ccco1)=N\NC(=O)C(c1ccccc1)c1ccccc1 | 6.69
18 | COc1ccc(CCC(=O)Nc2nc3ccccc3[nH]2)cc1OC | -51.1
19 | CCOC(=O)Nc1nc(C)c(C(=O)N(C)C)s1 | -1.49
20 | OCC1(Cc2ccccc2)CCCN(Cc2cnn(-c3ccccc3)c2)C1 (stereo not drawn) | -27.4
21 | CCCC(=O)Nc1ccc(NC(=O)c2ccccc2F)cn1 | 11.2
22 | CCSCc1nnc(SCC(=O)c2ccc(OC)cc2)n1C | 2.03
23 | O=C(CSc1nn(-c2ccc(F)cc2)c(=S)s1)N1CCN(C(=O)c2ccco2)CC1 | -64.6

Row | Compound | hERG current change (%, negative = inhibition) at 1uM [%]
24 | O=C(c1ccccc1F)N1CCN(c2ccc([N+](=O)[O-])c3ncccc23)CC1 | -38.7
25 | COc1cc(OC)cc(C(=O)NCCCn2ccnc2)c1 | 18.8
26 | CCCn1nnnc1NCc1ccc(N2CCCC2)cc1 | -1.22
27 | CCCCN(C(=O)Nc1ccc(Cl)cc1)C1CCN(C(C)=O)CC1 | -19.1
28 | N#Cc1ccc(CSc2nnc(-c3ccncc3)n2CCc2ccccc2)cc1 | -78.2
29 | CCCCN(C)CCN1C(=O)C2C(C(=O)Nc3ccc(Cl)cc3)C3C=CC2(O3)C1C(=O)NC1CCCCC1 (stereo not drawn) | -60.5
30 | O=C(O)C(=O)O.O=C(c1ccccc1)N1CCN(Cc2ccccc2)CC1 | 2.81
31 | CCCCCCCCCCCCCCCC[N+](C)(C)CCN(Cc1ccc(OC)cc1)c1ncccn1.[Br-] | -61.5
32 | N#CC(C(=O)NCCc1ccccc1)c1nc2ccccc2nc1N1CCCCC1 (stereo not drawn) | 4.11
33 | OCCC1CN(Cc2cccc3nccnc23)CCN1Cc1ccc(F)cc1 (stereo not drawn) | -7.96
34 | O=S(=O)(c1ccccc1)c1nc(-c2ccco2)oc1N1CCCCCC1 | 11.4
35 | CCCS(=O)(=O)N1CCN(C(=O)COc2ccc(OC)cc2)CC1.O=C(O)C(=O)O | 11.7
36 | Clc1ccc2c(c1)C(c1ccccc1Cl)=NCc1nnc(N3CCN(CCOc4ccccc4)CC3)n1-2.O=C(O)/C=C/C(=O)O | -50.8
37 | COc1ccc(-c2noc(CCC(=O)NCCCN3CCC(C)CC3)n2)cc1 | 9.03
38 | O=C(NCc1ccco1)C1CCCN(S(=O)(=O)c2cc(Cl)ccc2Cl)C1 (stereo not drawn) | 2.52
39 | Cl.O=C1C2C3C=CC(C4CC34)C2C(=O)N1CCCCN1CCN(c2ccc(F)cc2)CC1 (stereo not drawn) | -69.2
40 | CCC1CCCN1Cn1cnc2c([nH]c3ccccc32)c1=O (stereo not drawn) | -45.7
41 | COc1ccc(CC(=O)Nc2cc(S(=O)(=O)N3CCCCC3)ccc2N2CCN(C)CC2)cc1 | -7.26
42 | Cn1c(=O)c2c(nc(N3CCCC3)n2C)n(C)c1=O | 12.6
43 | O=C(CN1C(=O)/C(=C\c2ccccc2Cl)Oc2ccccc21)NCc1cccnc1 | 5.85
44 | O=C(Nc1ccc2c(c1)OCCO2)C1CCN(C(=O)c2ccc(Cl)cc2)CC1 | 3.04
45 | Nc1nc(N2CCOCC2)nc2ccccc12 | -8.34
46 | O=C(CNC(=O)c1ccc(Oc2ccccc2)cc1)OC1CCCCC1=O (stereo not drawn) | -58.8

Row | Compound | hERG current change (%, negative = inhibition) at 1uM [%]
47 | O=C(/C=C/c1ccccc1)NC1CC2CCCC(C1)N2Cc1ccccc1 (stereo not drawn) | -46.4
48 | CC(=O)c1ccc(S(=O)(=O)N2CCN(c3ccccc3F)CC2)cc1 | 8.26
49 | CCN(CC)CCCN(C(C)=O)c1nc(-c2cc(OC)ccc2OC)cs1.Cl | -51
50 | O=C(Cn1nc(C(F)F)cc1C1CC1)NCCC1=CCCCC1 | 9.48
51 | O=C(NCc1ccc2c(c1)OCO2)c1cnc2ccccn2c1=O | 5.17
52 | O=C(Nc1ccccc1N1CCN(C(=O)c2ccc(Cl)cc2)CC1)c1cccnc1 | -77
53 | CCCc1[nH]n(-c2nc3ccccc3s2)c(=O)c1C=NCCN1CCOCC1 | -4.58
54 | Cc1cc(Nc2cccc([N+](=O)[O-])c2)c2ccccc2n1 | -36.7
55 | O=C(N/N=C/c1cn(-c2ccccc2)nc1-c1cccnc1)c1cccnc1 | -26.3
56 | Cc1ccc(/C(O)=C2\C(=O)C(=O)N(CCN(C)C)C2c2ccccc2F)cc1 (stereo not drawn) | -6.65
57 | Fc1ccc(-c2n[nH]c(=S)c3ccccc23)cc1 | 9.98
58 | Cc1cc2c(cc1C)N(Cc1ccc(Cl)cc1)C1=NCCCN12 | -28.4
59 | Cc1ccc(CN2C3CCCC2CC(NC(=S)NCc2ccccc2)C3)cc1 (stereo not drawn) | -54.4
60 | COc1ccc(CN2CCN(Cc3ccon3)CC2CCO)c(C)c1C (stereo not drawn) | 2.93
61 | CCCCc1ccc(-c2nc(NC(=O)C3C4CCC(O4)C3C(=O)O)sc2C)cc1 (stereo not drawn) | 11.9
62 | COc1cc(CCC(=O)OCC(=O)Nc2ccc(C)cc2Cl)cc(OC)c1OC | 15.1
63 | CCOC(=O)/C(C#N)=N/Nc1ccccc1C#N | 11.2
64 | CCOc1ccc(-c2cc(C)[n+](CCc3ccc(OC)c(OC)c3)c(-c3ccc(OCC)cc3)c2)cc1.[O-][Cl+3]([O-])([O-])[O-] | -70.1
65 | O=S(=O)(NCc1cccnc1)c1ccc(Br)c2ccccc12 | 7.97
66 | Cc1cc(=O)[nH]c(SCC(=O)NCC2CCCCC2)c1C#N | 16
67 | NC(=O)C1CCN(CC(=O)Nc2ccccc2C(=O)NC2CC2)CC1 | 10.7
68 | COc1ccccc1C(=O)C1CCCN(Cc2cccc3nccnc23)C1 (stereo not drawn) | -45
69 | C1CNCCN1.COc1cc(C(O)CO)ccc1O (stereo not drawn) | 10

Row | Compound | hERG current change (%, negative = inhibition) at 1uM [%]
70 | CC(C)Cn1c(CN2CCN(C)C(CCO)C2)nc2ccccc21 (stereo not drawn) | 12.7
71 | O=C(COc1ccc2ccccc2c1)N1CCN(Cc2ccncc2)CC1.O=C(O)C(=O)O | -14.8
72 | N#Cc1ccccc1OCCCN1CCC(Cc2ccccc2)CC1.O=C(O)C(=O)O | -83
73 | COc1ccc(CCNc2nc(-c3cccnc3)nc3ccccc23)cc1OC | 9.94
74 | CC(C)(C)n1nc2c(c1NC(=O)c1ccc(C(F)(F)F)cc1)CS(=O)(=O)C2 | -9.67
75 | CCn1cc([N+](=O)[O-])c(C(=O)N2N=C(c3ccc(O)c(OC)c3)CC2c2ccccc2O)n1 (stereo not drawn) | 18.1
76 | O=C(COC(=O)CCS(=O)(=O)c1ccccc1)Nc1ccccc1 | 0.18
77 | O=C(CNC(=O)/C(=C\c1ccccc1)NC(=O)c1ccc(Br)cc1)OCc1ccccc1 | -68.1
78 | C/C(=N\NC(=O)CN1CCN(S(=O)(=O)c2ccc(C)cc2)CC1)c1ccncc1 | -77.6
79 | CCn1ncc(NC(=O)Nc2cccc(C(F)(F)F)c2)c1C(N)=O | 5.39
80 | [Cl-].c1ccc(C[n+]2cccc3c4ccccc4ccc32)cc1 | -2.14
81 | Cc1ccc(C(=O)COC(=O)C2C3C=CC(C3)C2C(=O)OCC(=O)c2ccc(C)c(C)c2)cc1C (stereo not drawn) | 11.2
82 | CCOC(=O)C1(CCc2ccccc2)CCN(Cc2cc(OC)c(OC)cc2OC)CC1 | -68.1
83 | COc1ccc(CCN(C)CC(O)COc2c(C)ccc(C)c2C)cc1OC (stereo not drawn) | -68.7
84 | COc1ccc(CC(=O)Nc2ccc(-c3noc(-c4ccccc4OC)n3)cc2)cc1 | -11.7
85 | Cc1ccc2c(c1)nnn2C1CCN(CC(=O)c2ccc(Cl)cc2)CC1 | -6.32
86 | CCC(C)Sc1nc2c(c(=O)[nH]c(=O)n2C)n1Cc1ccc(Cl)cc1 (stereo not drawn) | 2.15
87 | CC(C)CCN1CCN(Cc2ccc3nsnc3c2)CC1CCO (stereo not drawn) | -21.3
88 | CC(c1cccs1)N(Cc1ccco1)C(=S)Nc1ccccc1Cl (stereo not drawn) | 11.9
89 | COc1ccc(OC)c(CN2CCC(CO)(CCOc3ccccc3)CC2)c1 | -30
90 | N=c1c(C(=O)NCCc2ccccc2)cc2c(=O)n3ccccc3nc2n1CCCN1CCOCC1 | -77.8
